Screens as filed in PubChem.
PERK inh = blocks human PERK kinase. CHO PERK-DD fusion, SEAP luminescence translation reporter. inhibition, % at 5.6 µM. 220,000 compounds, 0.17% hits. AID 1416;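 active = inhibition above the mean inhibition of all tested compounds plus 3 SD, set separately per screening campaign, cut at about 2.9% in these data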;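 also: PERK kinase domain activated by AP20187 dimerizer at 100 nM; 0% = DMSO with dimerizer and 100% = rapamycin at 8.4 µM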
NALP3 yeast inh = NALP3 inhibition in yeast; Yeast reconstituted NLRP3/ASC/caspase-1, beta-gal luminescence, 24 h; inhibition, % at 10 µM; 330,000 compounds, 0.39% hits;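 active = inhibition of 50% or more; inactive = inhibition below 50%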;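 also: plate controls were induced DMSO wells for no effect and uninduced yeast grown without galactose for full effect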
V-ATPase pHluor = alters yeast V-ATPase proton transport. 350,000 compounds, 0.37% hits. response, % at 10 µM. S. cerevisiae, pHLuorin cytosolic pH fluorescence; in the data active = response mostly above about 7.3%, no sharp cut-off; inactive = mostly below about 5.4%; also: actives read high
Yeast superoxide = caloric restriction mimetics inhibiting age-related superoxide in yeast. AID 2690. superoxide response (% of plate mean), % at 10 µM. 330,000 compounds, 0.18% hits. S. cerevisiae aged cells, superoxide DHE fluorescence; active compounds read low;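 active = superoxide response under a set limit, about three screen SD below normal, cut at about 65% in these data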;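 also: yeast aged for seven days with compound at 30 °C before DHE staining; 100% = average MFI of all compound-treated wells on the plate with controls excluded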
NALP1 inh = blocks the NALP1 inflammasome reconstituted in yeast | inhibition, % at 10 µM | AID 2071 | S. cerevisiae NALP1/ASC/caspase-1 growth, X-gal OD620, 72 h | 280,000 compounds, 0.61% hits; in the data active = inhibition mostly above about 24%, no sharp cut-off; inactive = mostly below about 32%
Rce1 inh = inhibitors of yeast Ras-converting enzyme. calls only. yeast membranes, quenched prenylated peptide cleavage fluorescence. Q03530. 290,000 compounds, 0.27% hits;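 active = fall in fluorescence gain of 50% or more versus controls, with final raw signal at or below 3038400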;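 also: plate controls were neutral control wells for no effect and wells lacking membranes for full effect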
Target sequence (Q03530 whole entry, looked up): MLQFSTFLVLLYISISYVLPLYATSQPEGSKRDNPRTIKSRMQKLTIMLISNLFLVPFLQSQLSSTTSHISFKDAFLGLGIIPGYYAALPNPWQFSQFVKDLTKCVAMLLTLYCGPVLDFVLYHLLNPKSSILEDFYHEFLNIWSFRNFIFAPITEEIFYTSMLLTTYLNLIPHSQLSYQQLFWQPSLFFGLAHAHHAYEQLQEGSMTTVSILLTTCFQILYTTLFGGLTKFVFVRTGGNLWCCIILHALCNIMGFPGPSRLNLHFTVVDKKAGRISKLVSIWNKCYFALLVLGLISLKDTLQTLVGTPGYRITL
Superoxide pick = yeast aging superoxide inhibition, cherry pick confirmation; shares compounds with Yeast superoxide; S. cerevisiae aging, superoxide DHE fluorescence; active compounds read low; superoxide response (% of plate), % at 10 µM; 850 compounds, 1% hits; AID 434994;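 active = superoxide signal below 65% of the plate average of sample wells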;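 also: cells aged with compound for 7 days at 30 degrees C before staining; 100% equals mean DHE fluorescence of all compound wells on the plate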
DHE fluor count = counter-screen for compounds affecting DHE oxidation and fluorescence in yeast. shares compounds with Yeast superoxide. S. cerevisiae BY4741, flow cytometry; active compounds read low. fluorescence response, % at 10 µM. 850 tested, under 10 active;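 active = fluorescence response below 15%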;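 also: percent of the mean fluorescence averaged over all compound wells on the plate; lower means stronger quenching of DHE signal or ROS scavenging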
* marks the source's active call; other numbers are inactive results; i = inactive; / = not tested or not shown. Rows were chosen to be rich in hits. Some 1.6% of all compounds tested hit in one or more screens of this group.

SMILES	PERK inh	NALP3 yeast inh	V-ATPase pHluor	Yeast superoxide	NALP1 inh	Rce1 inh	Superoxide pick	DHE fluor count
CCCCCC(=O)NC(=S)Nc1cccc(C(C)=O)c1	-0.3	4.4	3.0	60.2*	23.2	/	100.7	94.0
OCCNCC(O)Cn1c2ccccc2c2ccccc21 (stereo unspecified)	1.1	16.4	-0.5	116.7	-20.2	i	91.4	89.5
COc1ccc([C@H]2C[C@H](n3cc(COC(=O)c4ccccc4)nn3)[C@@H](O)CN2C(=O)c2cccs2)cc1	/	/	-1.6	/	/	/	/	/
O=[N+]([O-])c1ccc(CNc2ccc(F)cc2)s1	/	10.5	2.0	97.5	12.9	i	/	/
Cn1c(COc2ccc(C(=O)O)cc2)nc2ccccc21	/	21.0	-0.9	99.0	2.5	i	/	/
CCCCN(CCCNC(=O)c1ccc2c(c1)NC(=O)CN2C)c1ccccc1	/	/	-0.8	/	/	/	/	/
Cc1cccn2c(=O)c3cc(C(=O)NCc4ccco4)c(=N)n(C(C)C)c3nc12	-1.1	7.1	0.2	63.6*	25.2	i	100.2	113.3
CC(Nc1cc(N2CCOCC2)ccc1[N+](=O)[O-])c1ccccc1 (stereo unspecified)	0.5	11.8	0.0	99.3	21.0	i	/	/
COc1ccc(C)cc1NC(=O)CN1CCN(c2ccccn2)CC1	/	13.9	0.9	103.1	-10.2	i	107.2	93.4
CC(=O)N1CCC(C(=O)Nc2cc(C)cc(C)c2)CC1	-1.0	2.4	0.2	61.4*	1.1	/	103.4	90.7
N#Cc1ccccc1NC(=O)CN1CCN(c2ccccn2)CC1	/	8.3	3.8	98.3	12.9	i	109.1	100.4
CC1CCN(C(=O)c2[nH]cnc2C(=O)Nc2ccccc2F)CC1	/	/	-0.7	/	/	/	/	/
OC(CN1CCCCC1)Cn1c2ccc(Cl)cc2c2cc(Cl)ccc21 (stereo unspecified)	/	17.7	-0.6	45.1*	48.6*	i	95.5	93.1
CCOC(=O)c1c(NC(=O)CSc2nnnn2-c2ccccc2)sc2c1CC(C)(C)NC2(C)C	/	14.1	3.2	62.1*	27.0	i	106.4	105.9
CN(CC(=O)Nc1cc(S(=O)(=O)N2CCCC2)ccc1Cl)Cc1nc2ccccc2c(=O)[nH]1	/	/	2.7	/	/	/	/	/
CCOc1ccccc1C(=O)NC(C(=O)OCn1nnc2ccccc2c1=O)C(C)C (stereo unspecified)	/	/	-3.2	/	/	/	/	/
CCCCn1c2ccccc2c2cc(CC(N)=O)ccc21	0.0	17.4	-6.9	103.2	1.6	i	93.9	91.4
CCCn1c(=O)c(C(=O)NNC(=O)c2ccc(Cl)cc2Cl)c(O)c2ccccc21	/	44.2	-2.3	59.6*	7.6	i	106.5	105.1
COc1ccc(CCNC(=O)CCNS(=O)(=O)c2cccc(Cl)c2)cc1OC	-0.7	-4.7	4.3	58.8*	-4.7	i	92.3	112.1
COc1ccc(CN2C(=O)c3ccccc3C2C(=O)NC2CCC(C)CC2)c(OC)c1 (stereo unspecified)	-0.4	2.1	0.0	95.6	-1.1	i	/	/
Cc1ccc(NC(=O)CNCC(c2ccccc2)N(C)C)cc1F (stereo unspecified)	2.3	3.1	0.0	103.9	/	i	/	/
CC(C)(C)c1ccc(-c2n[nH]c(=S)n2/N=C/c2ccncc2)cc1	0.7	27.6	-0.8	43.5*	23.9	i	115.4	127.3
CCCCCCCCOc1ccc(C(=O)O)cc1	/	35.4	3.9	113.8	/	/	/	/
Cc1noc(NS(=O)(=O)c2ccc(N/C=C\C(=O)c3ccc(F)cc3)cc2)c1C	1.3	11.0	-0.8	93.4	25.2	i	/	/
CCOC(=O)c1ccc(NC(=O)C(C)NS(=O)(=O)c2ccc(OC)cc2)cc1 (stereo unspecified)	-0.4	7.0	1.2	106.5	-0.1	i	/	/
O=C(Nc1cccc(Cl)c1)Nc1ccc2nccnc2c1	/	6.3	0.5	59.7*	5.5	i	85.9	93.6
Cc1nn(-c2ccc(Br)cc2)c(=O)c2ccccc12	/	31.7	3.3	82.5	5.4	i	/	/
CC(=O)c1ccc(N/N=C2/CCCNC2=O)cc1	4.0*	23.5	3.9	62.8*	-10.3	i	107.5	102.2
